Test results published in PubChem BioAssay (NCATS).
Results filed as inconclusive are left out. Unmarked numbers belong to inactive results. Calls of active or inactive are those of the source. Calls follow the shape of the dose curve; as a rule, active = well fitted inhibition curve with a large enough effect; inconclusive = small, poorly fitted or top-dose-only effect, or effect the other way; inactive = flat fitted curve, though single readings scatter. Bridge positions count the residues as written; N and C are the ends. Square brackets hold non-standard residues; d marks the D form. Peptide text beside a SMILES is read from it. hArg = N=C(N)NCCCC[C@H](N)C(=O)O; Mpa = O=C(O)CCS

Molecular target: ATP-dependent 6-phosphofructokinase (Trypanosoma brucei brucei) (UniProt O15648)
Sequence (O15648 whole entry, looked up): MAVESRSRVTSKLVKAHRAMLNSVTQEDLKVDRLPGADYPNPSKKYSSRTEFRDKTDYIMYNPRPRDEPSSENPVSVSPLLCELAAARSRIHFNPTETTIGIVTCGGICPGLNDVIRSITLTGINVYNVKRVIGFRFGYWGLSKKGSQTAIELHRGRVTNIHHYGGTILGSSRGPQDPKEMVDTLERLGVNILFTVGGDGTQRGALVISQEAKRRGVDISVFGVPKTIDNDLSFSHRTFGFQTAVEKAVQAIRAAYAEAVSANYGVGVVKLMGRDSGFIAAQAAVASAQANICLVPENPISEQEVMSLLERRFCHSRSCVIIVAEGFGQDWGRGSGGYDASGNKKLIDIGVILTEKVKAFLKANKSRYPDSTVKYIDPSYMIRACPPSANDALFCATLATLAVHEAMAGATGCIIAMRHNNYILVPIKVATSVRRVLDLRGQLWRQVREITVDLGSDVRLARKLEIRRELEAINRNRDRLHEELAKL
Assay: qHTS Assay to Find Inhibitors of T. brucei phosphofructokinase: hit validation (AID 492961)
Conditions: T. brucei PFK, ADP-Glo luminescence; series mostly up to 51.4 µM; activity change, negative = inhibition: at the top concentration
Method in brief: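 Luminescence from ADP-Glo reports ADP generated as T. brucei PFK (1.25 nM) phosphorylates 0.5 mM fructose-6-phosphate using 0.1 mM ATP. Reactions ran 45 min at room temperature, pH 8.0.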
% is scaled to controls: 0 for no effect and ±100 for the full control effect; potency is read from the fitted curve at half-maximal effect.

Question: For `Oc1ccc2[nH]cc(CCCCN3CC=C(c4ccccc4)CC3)c2c1`, which “activity change, negative = inhibition” value is on record?
Answer: -2.05%

Question: For `CCC1(CC)C(=O)NC(=O)NC1=O`, which “activity change, negative = inhibition” value is on record?
Answer: 1.2%

Question: Which “activity change, negative = inhibition” value does the source give for `Clc1ccc(CO/N=C(\Cn2ccnc2)c2ccc(Cl)cc2Cl)c(Cl)c1` here?
Answer: 17.6%

Question: For `CCNc1nc(Cl)nc(NCC)n1`, which “activity change, negative = inhibition” value is on record?
Answer: 3%

Question: Which “activity change, negative = inhibition” value does the source give for `CCC(=O)O[C@H]1CC[C@H]2[C@@H]3CCC4=CC(=O)CC[C@]4(C)[C@H]3CC[C@]12C` here?
Answer: -4.04% [at 24.3 µM]

Question: Which “activity change, negative = inhibition” value does the source give for `C[C@]12Cc3nonc3C[C@@H]1CC[C@@H]1[C@@H]2CC[C@@]2(C)[C@H]1CC[C@]2(C)O` here?
Answer: -1.22%

Question: `CCC1(c2ccccc2)CCC(=O)NC1=O` (configuration not stated) was tested. Which “activity change, negative = inhibition” value did it give?
Answer: -7.49%

Question: How did the “activity change, negative = inhibition” value turn out when `COP(=O)(OC)OC=C(Cl)Cl` was run?
Answer: -1.97%

Question: For `CC[n+]1c(-c2ccccc2)c2cc(N)ccc2c2ccc(N)cc21`, which Potency is on record?
Answer: inactive

Question: With `COCC(=O)N(c1c(C)cccc1C)C(C)C(=O)OC` (configuration not stated) as the molecule, how does the “activity change, negative = inhibition” value read?
Answer: -2.15%

Question: How did the “activity change, negative = inhibition” value turn out when `CCS(=O)(=O)C(C)(C)S(=O)(=O)CC` was run?
Answer: -2.21%

Question: How did the “activity change, negative = inhibition” value turn out when `CN1C(=O)CN=C(c2ccccc2)c2cc([N+](=O)[O-])ccc21` was run?
Answer: 0%

Question: How did the “activity change, negative = inhibition” value turn out when `c1cc2c(c(N3CCNCC3)c1)OCCO2` was run?
Answer: 2.03%

Question: `CCN(Cc1ccc(Cl)nc1)/C(=C/[N+](=O)[O-])NC` was tested. Which “activity change, negative = inhibition” value did it give?
Answer: 0.557%

Question: Which Potency does the source give for `CCNC(=O)NCc1cccc(Cl)c1` here?
Answer: 15.8 µM (active)

Question: Which “activity change, negative = inhibition” value does the source give for `CC(Cc1ccccc1)NCc1ccccc1Cl` (configuration not stated) here?
Answer: -4.69%

Question: Which “activity change, negative = inhibition” value does the source give for `O=C1NCN(c2ccccc2)C12CCN(CCCOc1ccc(F)cc1)CC2` here?
Answer: -5.75%

Question: `C[C@]12CC[C@H]3[C@@H](CC=C4C[C@@H](O)CC[C@@]43C)[C@@H]1CC[C@@H]2O` was tested. Which “activity change, negative = inhibition” value did it give?
Answer: 8.59%

Question: `CC(C)(O)C(Cl)(Cl)Cl` was tested. Which “activity change, negative = inhibition” value did it give?
Answer: -1.57%

Question: With `Cc1ncc2n1-c1ccc(Cl)cc1C(c1ccccc1F)=NC2` as the molecule, how does the “activity change, negative = inhibition” value read?
Answer: 2.78%

Question: For `Cc1c(Cl)c(=O)oc2cc(OP(=O)(OCCCl)OCCCl)ccc12`, which “activity change, negative = inhibition” value is on record?
Answer: 11.6%

Question: How did the “activity change, negative = inhibition” value turn out when `CN1C(=O)[C@@H](NC(=O)c2cc3ccccc3[nH]2)N=C(c2ccccc2)c2ccccc21` was run?
Answer: 6.14%

Question: With `OC(c1ccccc1)(c1ccccc1)C1CCNCC1` as the molecule, how does the “activity change, negative = inhibition” value read?
Answer: -4.59% [at 24.3 µM]

Question: For `COP(=S)(OC)Oc1ccc(Sc2ccc(OP(=S)(OC)OC)cc2)cc1`, which “activity change, negative = inhibition” value is on record?
Answer: -6.48%

Question: For `Oc1c(Br)cc(Br)cc1Br`, which “activity change, negative = inhibition” value is on record?
Answer: 12%

Question: `C=CCOC(Cn1ccnc1)c1ccc(Cl)cc1Cl` (configuration not stated) was tested. Which “activity change, negative = inhibition” value did it give?
Answer: -6.55%

Question: How did the “activity change, negative = inhibition” value turn out when `CCCCCCCCCCCC[N+](C)(C)CCOc1ccccc1` was run?
Answer: 4.14%

Question: For `OC(O)C(Cl)(Cl)Cl`, which “activity change, negative = inhibition” value is on record?
Answer: -0.44%

Question: How did the “activity change, negative = inhibition” value turn out when `COc1ccc(CN2CCNCC2)c(OC)c1OC` was run?
Answer: -0.334% [at 24.3 µM]

Question: Which “activity change, negative = inhibition” value does the source give for `NC(=O)[C@@H]1CSSCCC(=O)N[C@@H](CCCCN=C(N)N)C(=O)NCC(=O)N[C@@H](CC(=O)O)C(=O)N[C@@H](Cc2c[nH]c3ccccc23)C(=O)N2CCC[C@H]2C(=O)N1` ([Mpa][hArg]GDWPC-NH2; disulfide 1-7) here?
Answer: -17.5%

Question: How did the “activity change, negative = inhibition” value turn out when `C#C[C@]1(O)CC[C@H]2[C@@H]3CCC4=CC(=O)CCC4=C3C=C[C@@]21CC` was run?
Answer: 2.91%

Question: How did the “activity change, negative = inhibition” value turn out when `Nc1ccc(N)cc1` was run?
Answer: 3.07%
